Measured values reported in the supplement of paper PMC10849652.
About 7,900 targets were measured; listed, in parts, are those with a hit and a random draw of the rest. About 0.6% of all pairs of compound and target were hits.

How the values were obtained:
Assay in all cases: log2 fold change, soluble protein after heating vs DMSO (PISA); higher = thermal stabilisation; K562 cells, 10 uM, 30 min; active = over 0.2 and 3.5 SD of the protein, either way, in both replicates (recomputed)
[1] = compound: CS(=O)(=O)c1ccc(-c2cnc(N)c(C(=O)Nc3ccccc3)n2)cc1
Procedure, shortened: (§1)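 K562 cells at 2×10^6 cells/mL were given 10 μM compound for 30 min. Aliquots then went through 3 min of heating across 48°C-58°C, were pooled, and were extracted in PBS with 0.5% NP-40 at 4°C, and the supernatant after 21,000xg for 90 min was quantified by TMTpro 16plex LC-MS/MS with channel sums equalised. Thermal stability relative to control samples, from duplicates, is given as log2 fold change.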

[2] = compound: C[C@@H](Oc1cc(-c2cnn(C3CCNCC3)c2)cnc1N)c1c(Cl)ccc(F)c1Cl [crizotinib]
Procedure, shortened: as §1

[3] = compound: C[C@@H]1COCCN1C2=NC(=NC(=C2)C3(CC3)S(=O)(=O)C)C4=C5C=CNC5=CC=C4
Procedure, shortened: as §1

[4] = compound: C[C@H](C1=CC=C(C=C1)C(=O)NC2=C3C=CNC3=NC=C2)N
Procedure, shortened: as §1

[5] = compound: C[C@H](Nc1ncnc2nc[nH]c12)c1cc2cccc(Cl)c2c(=O)n1-c1ccccc1 [duvelisib]
Procedure, shortened: as §1

[6] = compound: Cc1cc(Nc2cc(CN3CCOCC3)c3nc(C)c(Cc4ccc(Cl)cc4F)n3n2)n[nH]1 [gandotinib]
Procedure, shortened: as §1

[7] = compound: Cc1cc(Nc2cc(N3CCN(C)CC3)nc(Sc3ccc(NC(=O)C4CC4)cc3)n2)n[nH]1 [tozasertib]
Procedure, shortened: as §1

[8] = compound: Cc1cc(SCc2sc(-c3ccc(C(F)(F)F)cc3)nc2C)ccc1OCC(=O)O
Procedure, shortened: as §1

[9] = compound: Cc1ccc(-n2nc(C(C)(C)C)cc2NC(=O)Nc2ccc(OCCN3CCOCC3)c3ccccc23)cc1 [doramapimod]
Procedure, shortened: as §1

[10] = compound: Cc1ccc(C(=O)N(CCCN)[C@@H](c2nc3cc(Cl)ccc3c(=O)n2Cc2ccccc2)C(C)C)cc1 [ispinesib]
Procedure, shortened: as §1

Measured: log2 fold change

TUBA4A (UniProt P68366)
inactive: [1] 0.004 | [2] -0.11 | [3] 0.099 | [4] -0.054 | [5] 0.329 | [6] 0.014 | [7] -0.068 | [8] 0.208 | [9] 0.008 | [10] 0.009

TOP2A isoform 4 (UniProt P11388)
inactive: [1] -0.071 | [2] -0.157 | [3] -0.337 | [4] 0.559 | [5] -0.185 | [6] 0.158 | [7] -0.025 | [8] 0.015 | [9] 0.362 | [10] -0.376

TTI2 (UniProt Q6NXR4)
inactive: [1] -0.066 | [2] -0.155 | [3] 0.028 | [4] 0.121 | [5] -0.067 | [7] 0.004 | [8] 0.142 | [9] 0.013 | [10] -0.204

WDR4 (UniProt P57081)
inactive: [1] 0.085 | [2] -0.038 | [3] -0.024 | [4] -0.121 | [5] 0.014 | [6] 0.049 | [7] -0.007 | [8] 0.017 | [9] 0.023 | [10] 0.075

TRABD (UniProt Q9H4I3)
UniProt Q9H4I3, sequence (Q9H4I3 whole entry, looked up): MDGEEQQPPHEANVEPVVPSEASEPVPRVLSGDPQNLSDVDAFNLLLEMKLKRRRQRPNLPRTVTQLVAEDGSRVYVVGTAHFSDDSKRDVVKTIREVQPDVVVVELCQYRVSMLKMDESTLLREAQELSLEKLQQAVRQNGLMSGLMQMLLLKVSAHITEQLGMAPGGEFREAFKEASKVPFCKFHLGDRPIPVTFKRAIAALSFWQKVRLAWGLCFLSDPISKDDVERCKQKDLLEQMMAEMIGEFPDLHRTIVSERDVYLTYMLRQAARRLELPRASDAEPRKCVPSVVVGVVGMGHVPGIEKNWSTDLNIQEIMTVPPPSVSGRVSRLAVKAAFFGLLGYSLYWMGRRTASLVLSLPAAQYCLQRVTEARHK
inactive: [1] -0.041 | [2] 0.174 | [3] 0.097 | [4] -0.062 | [6] 0.059 | [7] 0.009 | [9] 0.025
active: [10] 0.597

TRAPPC6B (UniProt Q86SZ2)
UniProt Q86SZ2, sequence (Q86SZ2 whole entry, looked up): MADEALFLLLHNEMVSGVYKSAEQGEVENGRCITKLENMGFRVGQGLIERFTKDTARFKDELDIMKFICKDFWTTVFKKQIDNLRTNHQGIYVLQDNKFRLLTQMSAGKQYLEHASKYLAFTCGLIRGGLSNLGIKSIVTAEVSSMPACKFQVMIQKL
inactive: [1] -0.008 | [2] 0.024 | [3] 0.111 | [4] -0.069 | [5] 0.044 | [6] -0.045 | [7] 0.014 | [8] -0.014 | [9] 0.025 | [10] 0.014

TRIM4 (UniProt Q9C037)
UniProt Q9C037, sequence (Q9C037 whole entry, looked up): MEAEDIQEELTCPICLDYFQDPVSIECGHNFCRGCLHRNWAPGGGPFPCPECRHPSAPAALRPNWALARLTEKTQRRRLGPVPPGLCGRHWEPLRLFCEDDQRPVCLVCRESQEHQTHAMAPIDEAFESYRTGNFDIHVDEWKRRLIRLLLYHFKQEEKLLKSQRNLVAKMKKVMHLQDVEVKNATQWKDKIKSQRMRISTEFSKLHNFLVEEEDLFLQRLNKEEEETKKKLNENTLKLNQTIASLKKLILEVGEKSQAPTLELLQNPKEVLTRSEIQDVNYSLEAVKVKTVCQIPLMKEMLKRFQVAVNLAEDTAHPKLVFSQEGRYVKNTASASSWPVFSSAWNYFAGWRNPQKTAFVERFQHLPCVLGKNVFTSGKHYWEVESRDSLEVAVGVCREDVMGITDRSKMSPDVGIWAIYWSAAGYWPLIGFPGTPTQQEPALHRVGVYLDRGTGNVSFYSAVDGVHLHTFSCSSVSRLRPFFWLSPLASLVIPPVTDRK
inactive: [1] 0.114 | [2] 0.045 | [3] 0.037 | [4] 0.061 | [6] -0.023 | [7] 0.023 | [9] 0.092 | [10] -0.033

TMEM9B (UniProt Q9NQ34)
UniProt Q9NQ34, sequence (Q9NQ34 whole entry, looked up): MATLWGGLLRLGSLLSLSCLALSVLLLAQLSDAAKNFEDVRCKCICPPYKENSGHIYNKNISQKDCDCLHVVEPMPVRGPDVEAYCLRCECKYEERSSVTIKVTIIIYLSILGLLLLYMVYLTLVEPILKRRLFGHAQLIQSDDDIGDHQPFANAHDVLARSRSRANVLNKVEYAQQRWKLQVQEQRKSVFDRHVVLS
inactive: [1] -0.035 | [2] -0.011 | [3] 0.105 | [4] 0.061 | [6] -0.116 | [7] -0.03 | [9] 0.023 | [10] -0.211

UCHL5 isoform 3 (UniProt Q9Y5K5)
inactive: [1] 0.039 | [2] -0.458 | [3] 0.058 | [4] -0.05 | [7] 0.219 | [9] -0.067 | [10] 0.02

USP14 (UniProt P54578)
inactive: [1] 0.006 | [2] -0.023 | [3] 0.082 | [4] -0.037 | [5] 0.067 | [6] -0.078 | [7] -0.002 | [8] 0.076 | [9] 0.002 | [10] 0.017

TMEM41A (UniProt Q96HV5)
UniProt Q96HV5, sequence (Q96HV5 whole entry, looked up): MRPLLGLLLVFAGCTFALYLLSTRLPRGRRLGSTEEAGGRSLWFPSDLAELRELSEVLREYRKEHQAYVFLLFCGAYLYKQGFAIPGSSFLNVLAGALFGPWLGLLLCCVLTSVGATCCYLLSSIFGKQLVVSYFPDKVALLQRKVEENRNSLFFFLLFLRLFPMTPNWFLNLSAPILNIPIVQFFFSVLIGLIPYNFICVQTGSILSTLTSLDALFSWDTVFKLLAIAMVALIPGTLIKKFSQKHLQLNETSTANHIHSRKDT
inactive: [1] -0.023 | [2] 0.139 | [3] 0.137 | [5] -0.001 | [6] -0.044 | [7] -0.138 | [8] 0 | [9] 0.025 | [10] 0.065

TSC2 (UniProt P49815)
inactive: [1] -0.09 | [2] 0.065 | [3] -0.139 | [4] 0.218 | [6] -0.091 | [7] -0.172 | [9] 0.09 | [10] 0.012

TOM1 isoform 2 (UniProt O60784)
inactive: [1] 0.146 | [2] -0.002 | [3] 0.035 | [4] -0.096 | [5] 0.043 | [6] 0.101 | [7] 0.013 | [8] 0.023 | [9] -0.078 | [10] -0.043

TTC33 (UniProt Q6PID6)
inactive: [1] 0.056 | [2] -0.399 | [3] -0.113 | [4] 0.146 | [5] 0.002 | [6] -0.192 | [8] -0.06 | [9] -0.15 | [10] -0.095

TRIQK (UniProt Q629K1)
UniProt Q629K1, sequence (Q629K1 whole entry, looked up): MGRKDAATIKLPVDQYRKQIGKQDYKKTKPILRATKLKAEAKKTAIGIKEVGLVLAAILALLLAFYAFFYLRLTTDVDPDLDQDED
inactive: [1] 0.003 | [2] 0.024 | [3] 0.072 | [4] 0.017 | [5] 0.073 | [7] -0.003 | [8] -0.006 | [9] 0.008 | [10] 0.182

UBE3B (UniProt Q7Z3V4)
inactive: [1] 0.106 | [2] -0.133 | [3] 0.254 | [4] -0.108 | [5] 0.141 | [7] -0.109 | [8] 0.021 | [9] -0.055 | [10] 0.178

UBE3D (UniProt Q7Z6J8)
inactive: [1] 0.002 | [2] 0.053 | [3] 0.128 | [4] -0.067 | [5] 0.016 | [6] -0.147 | [7] 0.076 | [8] -0.052 | [9] -0.01 | [10] -0.024

TRAPPC2L (UniProt Q9UL33)
UniProt Q9UL33, sequence (Q9UL33 whole entry, looked up): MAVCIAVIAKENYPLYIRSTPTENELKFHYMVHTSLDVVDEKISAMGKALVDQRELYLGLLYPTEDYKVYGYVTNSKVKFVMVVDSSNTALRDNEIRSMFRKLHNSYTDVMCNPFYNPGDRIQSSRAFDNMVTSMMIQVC
inactive: [1] 0.009 | [2] -0.035 | [3] 0.054 | [4] 0.035 | [5] 0.026 | [6] -0.023 | [7] 0.015 | [8] 0.001 | [9] -0.143 | [10] 0.119

USP3 (UniProt Q9Y6I4)
UniProt Q9Y6I4, sequence (Q9Y6I4 whole entry, looked up): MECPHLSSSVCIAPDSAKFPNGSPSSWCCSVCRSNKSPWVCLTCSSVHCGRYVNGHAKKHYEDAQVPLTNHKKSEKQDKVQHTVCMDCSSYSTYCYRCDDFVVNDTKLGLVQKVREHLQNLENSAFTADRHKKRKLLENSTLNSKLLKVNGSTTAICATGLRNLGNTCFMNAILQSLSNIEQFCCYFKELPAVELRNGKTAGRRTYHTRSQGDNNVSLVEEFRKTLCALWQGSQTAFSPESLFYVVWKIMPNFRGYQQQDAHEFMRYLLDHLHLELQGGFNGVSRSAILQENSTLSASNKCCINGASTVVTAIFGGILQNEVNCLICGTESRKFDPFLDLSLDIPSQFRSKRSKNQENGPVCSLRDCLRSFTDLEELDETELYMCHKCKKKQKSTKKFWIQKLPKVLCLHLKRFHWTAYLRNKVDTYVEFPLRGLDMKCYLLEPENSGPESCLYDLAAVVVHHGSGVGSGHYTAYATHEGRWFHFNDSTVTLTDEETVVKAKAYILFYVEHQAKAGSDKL
inactive: [1] 0.065 | [2] -0.131 | [3] 0.043 | [4] -0.26 | [5] -0.008 | [6] -0.246 | [7] -0.003 | [8] 0.155 | [9] -0.023 | [10] -0.04

TXN2 (UniProt Q99757)
UniProt Q99757, sequence (Q99757 whole entry, looked up): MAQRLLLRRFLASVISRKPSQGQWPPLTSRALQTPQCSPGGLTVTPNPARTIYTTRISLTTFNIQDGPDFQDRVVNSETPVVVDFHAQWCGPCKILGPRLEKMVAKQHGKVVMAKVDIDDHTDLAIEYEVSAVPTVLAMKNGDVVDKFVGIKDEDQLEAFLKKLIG
inactive: [1] -0.001 | [2] 0.128 | [3] -0.047 | [5] 0.031 | [6] 0.105 | [7] 0.009 | [8] -0.026 | [9] -0.034 | [10] 0.028
active: [4] -0.317

VARS2, A0A0G2JL52
active: [10] -0.244
inactive: [1] 0.004 | [2] 0 | [3] 0.06 | [4] 0.018 | [5] 0.012 | [6] -0.061 | [7] -0.034 | [8] 0.025 | [9] 0.048

VPS50 (UniProt Q96JG6)
UniProt Q96JG6, sequence (Q96JG6 whole entry, looked up): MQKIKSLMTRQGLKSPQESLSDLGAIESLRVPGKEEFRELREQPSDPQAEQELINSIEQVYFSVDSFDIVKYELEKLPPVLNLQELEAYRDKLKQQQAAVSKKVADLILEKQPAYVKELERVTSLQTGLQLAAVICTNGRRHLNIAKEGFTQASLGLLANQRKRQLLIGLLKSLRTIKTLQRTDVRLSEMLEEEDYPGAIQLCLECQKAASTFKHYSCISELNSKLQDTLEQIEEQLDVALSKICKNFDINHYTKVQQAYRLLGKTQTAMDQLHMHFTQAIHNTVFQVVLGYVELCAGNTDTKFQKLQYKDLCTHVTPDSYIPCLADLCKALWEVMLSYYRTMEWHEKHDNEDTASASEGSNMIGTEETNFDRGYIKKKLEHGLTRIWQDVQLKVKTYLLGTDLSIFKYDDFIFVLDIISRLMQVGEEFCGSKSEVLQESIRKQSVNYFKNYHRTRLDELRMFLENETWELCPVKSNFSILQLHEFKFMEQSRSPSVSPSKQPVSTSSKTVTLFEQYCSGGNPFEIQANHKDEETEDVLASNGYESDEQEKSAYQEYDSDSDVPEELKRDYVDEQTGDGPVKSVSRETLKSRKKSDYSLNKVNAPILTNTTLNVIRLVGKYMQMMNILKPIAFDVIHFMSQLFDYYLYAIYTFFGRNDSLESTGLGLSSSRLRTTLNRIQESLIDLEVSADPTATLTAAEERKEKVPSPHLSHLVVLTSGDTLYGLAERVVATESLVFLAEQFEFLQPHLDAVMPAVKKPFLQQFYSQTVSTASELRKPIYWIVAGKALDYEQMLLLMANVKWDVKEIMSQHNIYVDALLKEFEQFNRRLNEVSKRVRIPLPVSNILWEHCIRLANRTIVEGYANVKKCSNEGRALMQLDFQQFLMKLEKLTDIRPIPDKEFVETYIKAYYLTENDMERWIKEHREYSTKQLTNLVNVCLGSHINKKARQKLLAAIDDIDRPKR
inactive: [1] 0.012 | [2] -0.118 | [3] 0.044 | [4] 0.049 | [5] -0.017 | [6] -0.066 | [7] 0.01 | [8] 0.086 | [9] -0.032 | [10] -0.023

UFM1 (UniProt P61960)
UniProt P61960, sequence (P61960 whole entry, looked up): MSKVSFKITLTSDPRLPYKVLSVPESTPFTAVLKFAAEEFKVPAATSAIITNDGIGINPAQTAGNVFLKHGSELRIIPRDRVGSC
inactive: [1] 0.021 | [2] 0.004 | [3] 0.178 | [4] -0.062 | [5] 0.146 | [7] -0.056 | [8] -0.043 | [9] -0.037 | [10] 0.158

TMEM128 (UniProt Q5BJH2)
UniProt Q5BJH2, sequence (Q5BJH2 whole entry, looked up): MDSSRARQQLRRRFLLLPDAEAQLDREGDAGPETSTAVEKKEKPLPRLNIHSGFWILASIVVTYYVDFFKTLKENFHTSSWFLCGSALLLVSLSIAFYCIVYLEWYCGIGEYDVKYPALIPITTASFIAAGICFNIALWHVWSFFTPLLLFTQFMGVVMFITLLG
inactive: [1] 0.001 | [2] 0.234 | [3] -0.062 | [4] 0.025 | [5] -0.009 | [7] 0.06 | [8] 0.016 | [9] -0.138 | [10] 0.021

WDR46, A0A0G2JJL1
inactive: [1] -0.119 | [2] 0.086 | [3] -0.581 | [5] -0.157 | [7] 0.198 | [8] -0.125 | [9] 0.236

UBA52 (UniProt P62987)
active: [3] -0.909
inactive: [1] -0.065 | [2] -0.02 | [4] 0.364 | [6] 0.44 | [7] 0.053 | [9] 0.118 | [10] -0.165

USP48 isoform 8 (UniProt Q86UV5)
UniProt Q86UV5, sequence (Q86UV5 whole entry, looked up): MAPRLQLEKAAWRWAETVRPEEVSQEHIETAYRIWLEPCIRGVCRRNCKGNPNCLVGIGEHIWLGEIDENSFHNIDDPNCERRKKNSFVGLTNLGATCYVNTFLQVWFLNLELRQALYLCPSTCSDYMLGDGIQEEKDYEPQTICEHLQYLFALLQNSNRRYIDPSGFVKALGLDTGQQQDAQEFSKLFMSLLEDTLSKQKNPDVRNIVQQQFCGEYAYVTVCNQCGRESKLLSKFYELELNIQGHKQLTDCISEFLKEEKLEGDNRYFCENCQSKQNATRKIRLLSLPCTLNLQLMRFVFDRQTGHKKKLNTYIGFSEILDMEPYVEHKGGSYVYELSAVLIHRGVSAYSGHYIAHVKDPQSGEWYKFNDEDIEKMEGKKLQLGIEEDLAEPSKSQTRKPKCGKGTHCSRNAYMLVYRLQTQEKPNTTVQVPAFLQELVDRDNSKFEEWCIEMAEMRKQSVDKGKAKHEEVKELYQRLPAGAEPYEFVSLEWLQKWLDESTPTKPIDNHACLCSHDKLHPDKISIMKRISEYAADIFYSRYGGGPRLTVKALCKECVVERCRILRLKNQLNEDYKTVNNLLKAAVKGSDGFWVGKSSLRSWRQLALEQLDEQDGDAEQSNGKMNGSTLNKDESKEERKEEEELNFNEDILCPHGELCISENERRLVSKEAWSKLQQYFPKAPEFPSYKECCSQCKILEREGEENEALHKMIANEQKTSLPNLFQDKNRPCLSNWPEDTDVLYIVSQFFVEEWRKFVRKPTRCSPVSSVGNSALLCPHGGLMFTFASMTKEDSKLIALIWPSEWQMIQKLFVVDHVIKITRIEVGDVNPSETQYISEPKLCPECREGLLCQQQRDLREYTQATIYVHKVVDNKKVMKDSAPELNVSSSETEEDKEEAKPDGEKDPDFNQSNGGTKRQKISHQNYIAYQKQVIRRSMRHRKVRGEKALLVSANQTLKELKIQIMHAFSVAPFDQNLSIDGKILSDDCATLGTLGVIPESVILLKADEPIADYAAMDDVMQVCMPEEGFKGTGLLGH
inactive: [1] 0.03 | [2] -0.036 | [3] 0.066 | [4] -0.133 | [5] 0.088 | [6] -0.197 | [7] 0.334 | [8] 0.212 | [9] -0.1 | [10] -0.07

TMEM179B (UniProt Q7Z7N9)
UniProt Q7Z7N9, sequence (Q7Z7N9 whole entry, looked up): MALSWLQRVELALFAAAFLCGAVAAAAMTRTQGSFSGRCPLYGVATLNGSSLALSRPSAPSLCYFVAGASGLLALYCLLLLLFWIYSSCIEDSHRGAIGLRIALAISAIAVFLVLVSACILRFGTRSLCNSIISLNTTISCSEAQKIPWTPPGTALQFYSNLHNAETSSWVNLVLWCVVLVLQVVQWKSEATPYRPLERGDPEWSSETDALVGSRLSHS
inactive: [1] -0.005 | [2] -0.167 | [3] 0.101 | [4] -0.165 | [6] -0.138 | [7] 0.032 | [9] 0.071 | [10] -0.099

VTI1B (UniProt Q9UEU0)
inactive: [1] 0.022 | [2] -0.089 | [3] 0.025 | [4] 0.032 | [5] -0.045 | [6] 0.039 | [7] 0.005 | [8] -0.077 | [9] 0.084
active: [10] -0.41

VTI1A (UniProt Q96AJ9)
inactive: [1] -0.007 | [2] -0.072 | [3] 0.038 | [4] -0.022 | [5] 0.1 | [6] 0.046 | [7] 0.038 | [8] -0.019 | [9] 0.054 | [10] -0.237

TOM1L2 (UniProt Q6ZVM7)
inactive: [1] 0.03 | [2] 0.101 | [3] 0.118 | [4] 0.087 | [5] 0.099 | [8] 0.035 | [9] 0.02

UBE4B isoform 4 (UniProt O95155)
inactive: [1] 0.016 | [2] -0.013 | [3] 0.012 | [4] -0.015 | [5] 0.012 | [6] -0.048 | [7] 0.035 | [8] 0.019 | [9] -0.048 | [10] 0
